Hits are enriched below; roughly 2.9% of the tested compounds scored in any of these assays.
Granule exo inh = blocks lytic granule exocytosis; TALL-104 LAMP-1 surface exposure, flow cytometry; cells stimulated with thapsigargin and PMA; inhibition, % at 10 µM; hit rate 0.66% among 360,000; AID 651702;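 active = inhibition above about 55%, limit read from the data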
GRK2 inh = inhibitors of human GRK2 displacing RNA aptamer. inhibition of aptamer binding, % at 10 µM. P25098. bead flow cytometry, FAM-aptamer displacement from GRK2. hit rate 0.59% among 330,000;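 active = inhibition of aptamer binding above 40%, roughly 3 SD of noise, on plates passing a quality check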;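 also: median bead fluorescence of bound FAM aptamer so fluorescent compounds give negative values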
NadD block = blocks S. aureus nicotinate mononucleotide adenylyltransferase. purified NadD enzyme, colorimetric absorbance read-out. inhibition, % at 20 µM. hit rate 0.78% among 360,000. AID 602399; in the data active = inhibition above about 26%
PP1 inh = counter-screen for PP5 inhibitors: inhibitors of human PP1-alpha. inhibition, % at 6.7 µM. hit rate 0.9% among 320,000. P62136. AID 2235. purified PP1alpha, OMFP fluorescence;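 active = inhibition above the mean inhibition of all tested compounds plus 3 SD, computed separately for each screening campaign, cut at about 15% in these data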
Target sequence (P62136 whole entry, looked up): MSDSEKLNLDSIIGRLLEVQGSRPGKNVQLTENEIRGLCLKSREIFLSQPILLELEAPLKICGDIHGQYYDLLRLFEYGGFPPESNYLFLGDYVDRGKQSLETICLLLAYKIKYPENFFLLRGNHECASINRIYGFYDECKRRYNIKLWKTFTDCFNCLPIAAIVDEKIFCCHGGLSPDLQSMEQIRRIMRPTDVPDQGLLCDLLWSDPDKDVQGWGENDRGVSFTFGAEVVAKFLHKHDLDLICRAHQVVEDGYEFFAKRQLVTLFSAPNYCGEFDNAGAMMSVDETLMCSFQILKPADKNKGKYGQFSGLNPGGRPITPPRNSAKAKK
Beta2AR agonist = activates human beta-2 adrenergic receptor causing internalization | response, % (concentration not given with the values) | AID 504454 | Am2.2-beta2AR cells, FAP receptor internalization, flow cytometry | P07550 | hit rate 0.43% among 340,000;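 active = response above a set limit, near 3 SD of response in nonfluorescent compounds, cut at about 42% in these data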
Beta2AR ag CP1 = agonists of human beta-2 adrenergic receptor; shares compounds with Beta2AR agonist; Am2.2-beta2AR cells, FAP surface receptor, flow cytometry; stronger effect = lower value; percent response (surface receptor), % at 10 µM; hit rate 25% among 1,100; AID 540358;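 active = surface receptor percent response at or below 58%, roughly 3 SD from nonfluorescent compounds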
FAP fluor counter = counter-screen for beta-2AR agonists: fluorescence in Am2.2 cells | calls only at 10 µM | 1,100 tested, under 10 active | shares compounds with Beta2AR agonist | FAP fluorogen flow cytometry, fluorescence counterscreen; stronger effect = lower value;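 active = percent response below a set limit in fluorescence channel 1 and below 50% in channel 8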
Large screens that a line does not name were inactive (follow-up assays come after a bar, where shown).

COc1cc(-c2noc(C)c2C(=O)NCCCN2CCCC2=O)cc(OC)c1OC	none (no result: PP1 inh)
O=C(NC1CCCc2c1cnn2-c1ccc(F)cc1F)c1ccccc1N1CCOCC1 (centres undefined)	none
COc1cc(NC(=O)c2ccco2)c(OC)cc1NC(=O)c1cc(OC)c(OC)c(OC)c1	none | Beta2AR ag CP1 inactive | FAP fluor counter inactive
O=C(NCCCN1CCCC1=O)c1ccc(Cl)c(Cl)c1	none
NC(=O)c1cc2c3ccccc3ccn2c1-c1ccccc1	Beta2AR agonist 43 | Beta2AR ag CP1 inactive | FAP fluor counter inactive
Cc1ccc(C(=O)OCC(=O)Nc2nc(-c3ccccc3)cs2)cc1NC(=O)c1ccco1	Beta2AR agonist 54 | Beta2AR ag CP1 38 | FAP fluor counter inactive
CCN(CC)S(=O)(=O)c1ccc(Cl)c(C(=O)Nc2cc(C)nn2-c2ccccc2C(F)(F)F)c1	none (no result: Granule exo inh, NadD block, Beta2AR agonist)
C/C=C(/C(=C/C)c1ccc(O)cc1)c1ccc(O)cc1	none | Beta2AR ag CP1 inactive | FAP fluor counter inactive
COc1ccc(N(CC(=O)N/N=C(\C)c2ccc(OC)c(OC)c2)S(=O)(=O)c2ccccc2)cc1	none
O=C(COC(=O)c1ccccc1C(=O)c1ccc(Cl)c([N+](=O)[O-])c1)NC1CCCCCC1	Beta2AR agonist 53.0 | Beta2AR ag CP1 9.7 | FAP fluor counter inactive
CC(C)N1C(=O)/C(=C/c2nc3ccccc3c(=O)n2-c2ccccc2)c2ccccc21	Beta2AR agonist 47.1 | Beta2AR ag CP1 inactive | FAP fluor counter inactive
O=C(CSc1ccccn1)c1ccc2c(c1)OCO2	Beta2AR agonist 53 | Beta2AR ag CP1 inactive | FAP fluor counter inactive
CCC(C)NC(=O)NCc1ccccc1F (centres undefined)	none
CC(=O)C1=C(O)C(=O)N(c2ccc(O)cc2)C1c1cccc([N+](=O)[O-])c1 (centres undefined)	none
COc1ccc(C(CCNCc2ccc(N(C)C)cc2)c2ccccc2)cc1 (centres undefined)	none | Beta2AR ag CP1 inactive | FAP fluor counter inactive
O=[N+]([O-])c1ccc(COc2ccc(CN3CCCC3)cc2)cc1	none (no result: GRK2 inh, PP1 inh)
COc1ccccc1-c1nc(SCC(=O)N2CCOCC2)n[nH]1	none
CC(=O)Nc1ccc(NC(=O)c2cccc(-c3cc4ccccc4oc3=O)c2)cc1	none
O=C(COc1ccc(S(=O)(=O)N2CCOCC2)cc1)Nc1ccccc1F	none | Beta2AR ag CP1 inactive | FAP fluor counter inactive
COc1ccc(C(C)NCCC(c2ccc(OC(C)C)cc2)c2ccccc2OC)cc1 (centres undefined)	none (no result: PP1 inh) | Beta2AR ag CP1 inactive | FAP fluor counter inactive
COc1cc(NC(=O)[C@@H](NC(=O)N2CCn3c2nc2ccccc23)C(C)C)cc(OC)c1	none
CC1C/C(=N/NC(=O)c2cccc(F)c2)c2ccc(O)cc2C1 (centres undefined)	none
Cc1ccc(-c2cn(S(=O)(=O)c3ccc(C)cc3)nc2N)cc1	none
O=C(Cn1cc(C(F)(F)F)cc(Cl)c1=O)NCCc1ccc(Cl)cc1Cl	Beta2AR agonist 55.2 | Beta2AR ag CP1 inactive | FAP fluor counter inactive
CC(C)c1nnc(NC(=O)CCS(=O)(=O)c2nc(-c3cccs3)cc(C(F)(F)F)n2)s1	Beta2AR agonist 97 | Beta2AR ag CP1 55 | FAP fluor counter inactive
O=C(Cc1ccccc1)NC1(Cc2ccc(O)cc2)CCCCC1	Beta2AR agonist 57 | Beta2AR ag CP1 47 | FAP fluor counter inactive
CN(CC(=O)N1CCN(c2ncccn2)CC1)S(=O)(=O)c1ccc(Cl)cc1	Beta2AR agonist 111.7 | Beta2AR ag CP1 27.7 | FAP fluor counter inactive
COc1ccc(CCNc2oc(COc3ccccc3Cl)nc2C#N)cc1OC	none
Cc1cc(=O)n2nc(N3CCCC(C(=O)NCCCN4CC(C)CC(C)C4)C3)sc2n1 (centres undefined)	none
Clc1ccc(OCc2nnc(SCc3nc4ccccc4[nH]3)n2Cc2ccco2)cc1	Beta2AR agonist 111.2 | Beta2AR ag CP1 38.5 | FAP fluor counter inactive
N#Cc1c(NC(=O)CSc2ncccn2)oc(-c2ccccc2)c1-c1ccccc1	Beta2AR agonist 48.5 | Beta2AR ag CP1 inactive | FAP fluor counter inactive
COc1ccc(C(CCNCc2ccc(OC)c(OC)c2)c2ccc(F)cc2)cc1 (centres undefined)	none | Beta2AR ag CP1 inactive | FAP fluor counter inactive
CCn1nc(NS(=O)(=O)c2ccc(F)cc2)c2cc3cccc(C)c3nc21	none | Beta2AR ag CP1 inactive | FAP fluor counter inactive
CN(CC(=O)N1CCN(c2ccccn2)CC1)S(=O)(=O)c1ccccc1	Beta2AR agonist 50.7 | Beta2AR ag CP1 inactive | FAP fluor counter inactive
COc1ccc(N2CCN(C(=O)c3ccc(CNS(=O)(=O)c4cc(C)ccc4C)cc3)CC2)cc1	none (no result: PP1 inh)
Cc1ccc2nc(C)cc(C(=O)OCC(=O)c3ccc(Cl)c([N+](=O)[O-])c3)c2c1	Beta2AR agonist 52.6 | Beta2AR ag CP1 inactive | FAP fluor counter inactive
COCCCNC(=O)c1c(N)n(/N=C/c2cccnc2)c2nc3ccccc3nc12	none
CCOc1ccc2ccccc2c1/C=N/NC(=O)CNC(=O)c1ccccc1F	none
COc1ccc(C)cc1NC(=O)Cc1c(C(=O)O)n(C)c2ccccc12	none
N#Cc1c(Nc2ccccc2C(F)(F)F)s[nH]c1=O	none
COc1ccccc1-c1csc(-n2ncc(C#N)c2N)n1	Beta2AR agonist 83.6 | Beta2AR ag CP1 inactive | FAP fluor counter inactive
O=c1[nH]c(CN2CCN(c3ccccc3O)CC2)nc2scc(-c3ccccc3Cl)c12	none
Cc1cc(OCC(=O)Nc2cc(-c3nn4c(C)nnc4s3)ccc2C)ccc1Cl	Beta2AR agonist 79.0 | Beta2AR ag CP1 inactive | FAP fluor counter inactive
Cc1cc(C)nc(NS(=O)(=O)c2ccc(NC(=O)COc3ccccc3)cc2)n1	Beta2AR agonist 118 | Beta2AR ag CP1 inactive | FAP fluor counter inactive
CC(C)NC(=O)CCN1C(=O)c2ccccc2Sc2ncccc21	none
COc1ccccc1OCCn1c(SCC(=O)O)nc2ccccc21	none
CCSC1=NC(C)(C)C=C(/C=C/c2ccc(Cl)cc2Cl)N1	none
CC(C)C(C(=O)NCC1CCCO1)N(C(=O)CNS(=O)(=O)c1ccc(F)cc1)C1CCCCC1 (centres undefined)	none
CCOC(=O)c1[nH]c(=S)n(Cc2ccccc2)c1C(=O)OCC	Beta2AR agonist 43 (no result: GRK2 inh, PP1 inh) | Beta2AR ag CP1 inactive | FAP fluor counter inactive
COc1ccc(CNC(=O)C(c2ccco2)N(C(=O)c2ccccn2)c2ccccc2)cc1 (centres undefined)	none
C/C(=N\NC(=O)COc1cccc(Br)c1)c1ccc2c(c1)OCCO2	none
CCOCCCNC(=O)c1cc(-c2cccnc2)nc2ccc(S(=O)(=O)N3CCC(C)CC3)cc12	Beta2AR agonist 59.4 | Beta2AR ag CP1 56.8 | FAP fluor counter inactive
CCOc1ccc(Nc2ccnc3cc(Cl)ccc23)cc1	none
O=C(COC(=O)c1ccc(Cl)c([N+](=O)[O-])c1)NC1CCCC1	none
C#CCOCCOCCOCCNc1nc(N2CCN(C(=O)C(Cc3cc4ccccc4[nH]3)n3cc(C(N)Cc4ccc(O)cc4)nn3)CC2)nc(N2CCN(C(=O)C(CCC(=O)O)n3cc(C(N)C(C)CC)nn3)CC2)n1 (centres undefined)	none
CCC(C)[C@H]1COCCS(=O)(=O)N1Cc1ccccc1 (some centres undefined)	none

From PubChem
